Measurements as given in PubChem BioAssay AID493073 (Broad Institute, 2011).
The whole screen tested about 1,200 compounds, of which about 810 (68%) were called active. How the calls were made is not given here. The set was probably picked from earlier hits. The list is a sample of the results. Potency and affinity values are given separately.

Test: TRPM1 promoter luciferase signal decrease, dose response, MITF inhibitor project, cell-based, SK-MEL-5, cherry-picked, set 3 (AID 493073)
Settings: SK-MEL-5 TRPM1 promoter luciferase, 24 h; series mostly up to 35 µM

outcome, inactive:
Cc1ccc(NC(=O)Cc2noc3ccccc23)cc1, C=CCNC(=O)c1ccc2nc(Cc3ccc(OC)cc3)oc2c1, Cc1c(C(=O)Nc2ccc(S(=O)(=O)N(C)C3CCN(C)CC3)cc2)oc2c(Cl)cccc12, c1ccc(CSc2nnc(-c3ccco3)n2Cc2ccco2)cc1, Cc1cccc(NC(=O)Cc2ccc(Br)cc2)n1, O=C(NC1CC1)C1CCN(S(=O)(=O)c2ccc(Cl)c([N+](=O)[O-])c2)CC1, CN(c1ccc(O)cc1)c1nc(O)c(C2=c3ccccc3=NC2=O)s1, CCOC(=O)c1cc(-c2ccc(OC)cc2)n[nH]1, COc1c(C)cccc1C(=O)Nc1ccc(N2CCN(S(C)(=O)=O)CC2)cc1, Cc1ccc2oc(Nc3nc(C)c(C)c(C)n3)nc2c1, Cc1c(OCC(=O)NC2CC(C)(C)NC(C)(C)C2)ccc2c1oc(=O)c1ccccc12, O=C1c2ccccc2C(=O)N1CCSc1ccccc1, COc1cc(OC)cc(C(=O)Nc2ccc3c(c2)OCCO3)c1, CN(C)CCNC(=O)/C(=C/c1ccc(-c2ccc(Cl)cc2)o1)NC(=O)c1ccccc1, CN(C)/C=N/c1ncc(C(=O)c2ccccc2)s1, COc1ccc(-c2csc(N(C)C(=O)c3ccco3)n2)cc1, C(=N\Nc1cc(N2CCCCC2)ncn1)/c1ccco1, CC(=O)c1sc(N/N=C\c2ccc(N(C)C)cc2)nc1C, Cc1csc(N/N=C/c2ccc([N+](=O)[O-])cc2)n1, O=C(/C=C/c1ccccc1Cl)NC1CCCCC1, N#C/C(=C\c1cccs1)C(=O)NCC1CCCO1 (stereo not drawn), N#C/C(=C\c1c[nH]c2ccccc12)C(=O)NC1CC1, CCC1CCCCN1CCCNC(=O)c1cn(CC)c2ccc(S(=O)(=O)N(C)C3CCCCC3)cc2c1=O (stereo not drawn), O=C(Cn1nnc(-c2ccccc2Cl)n1)N1CCCCC1, COc1ccc(CCC(=O)N2CCc3ccccc32)cc1, Cc1ccc(C(=O)Nc2ccccc2Cl)cc1, Cc1ccc(C(=O)NC2=NCCS2)cc1Cl, COc1ccc2c(c1OC)C(=O)N(c1ccc(C)cc1)C2, ClC1(Cl)CC1CSc1nnc(-c2ccncc2)o1 (stereo not drawn), CCC(=O)NCCc1nc2cc(NC(=O)c3cccc([N+](=O)[O-])c3)ccc2n1C, O=C(Nc1nnc(Cc2ccccc2)s1)c1ccccc1, COC(=O)c1c(NC(=O)c2nc3ccccc3s2)sc2c1CC(C)(C)NC2(C)C, CC1(C)Cc2c(sc(NC(=O)Nc3ccccc3)c2C(N)=O)CO1, CCC(=O)Nc1cc(C(=O)OCC(=O)c2ccccc2Cl)ccc1C, N#Cc1cnn2cc(CCN3CCOCC3)c(-c3ccc(F)cc3)nc12, CC(C)N1C(=O)S/C(=C\c2ccc(-c3ccc(Cl)c(C(=O)O)c3)o2)C1=O, OCC1CCCC(n2cnc3c(=S)nc[nH]c32)O1 (stereo not drawn), O=C(Nc1ccccc1Cl)Nc1cccc2cccnc12, CCOc1ccc(C(=O)N2CCc3ccccc32)cc1, O=C(c1cc2ccccc2oc1=O)N1CCN(c2ncccn2)CC1, O=C(NCCNc1ccccc1[N+](=O)[O-])c1cc(F)c(F)cc1Cl, Cc1cc2oc3ccc(NCCC4CCCN4C)cc3c(=O)c2cc1C (stereo not drawn), CS(=O)(=O)c1ccc2nc(NC(=O)c3ccccc3)sc2c1, CC1Cc2ccccc2N1C(=O)c1ccc(Br)o1 (stereo not drawn), CCNC(=O)CC1C(=O)N(c2ccc(F)cc2)C(=O)N1CCc1ccc(OC)cc1 (stereo not drawn), COc1ccc(C(=O)CCNc2ccc(F)cc2)cc1, CCN1CCN(c2ccc(S(=O)(=O)N3CCCCC3)cc2NC(=O)/C=C/c2cccc(OC)c2OC)CC1, N/C(=N\OC(=O)c1ccc([N+](=O)[O-])cc1)c1ccc(Br)cc1, COc1ccccc1N1CCN(/N=C/c2ccc([N+](=O)[O-])cc2)CC1, Cc1ccccc1C(=O)O/N=C(\N)c1ccc([N+](=O)[O-])cc1, Cc1ccc(NC(=O)c2ccccc2)cc1, O=C(Nc1ccc(-c2cn3c(n2)SCC3)cc1)c1ccco1, O=C(N/N=C/C=C/c1ccccc1)c1ccccn1, CC(=O)COc1ccc2cc(-c3ccccc3)c(=O)oc2c1, Cc1ccc(CC(=O)Nc2ccc(Cl)cn2)cc1, O=C(NC1=NCCS1)c1ccc(Cl)c(Cl)c1, COc1ccc(NC(=O)C2COc3ccccc3O2)cc1 (stereo not drawn), Cc1ccc(Nc2nnc(-c3ccccc3N)o2)cc1C, COCc1cc(C)nc2sc(C(=O)Nc3cccc(OC)c3)c(N)c12, COc1ccc(/C=C/C(=O)NC(=S)N2CCN(c3ccccc3OC)CC2)cc1, c1cnc(SCCOc2ccc3c(c2)CCC3)nc1, O=C(Nc1ccccn1)c1ccc(Br)s1, Cc1cc(N2CCOCC2)n2ncc(-c3ccccc3Cl)c2n1, CC(=C/c1ccco1)/C=N/N1CCN(c2ccccc2)CC1, CCN(CC(=O)Nc1ccc2c(c1)OCCO2)C(=O)c1ccc([N+](=O)[O-])s1, Cc1ccc(NC(=O)c2cc(N3C(=O)C=CC3=O)ccc2N2CCOCC2)cc1Cl, CS(=O)(=O)N1CCN(c2nc3ccc(Cl)cc3s2)CC1, CCN(CC)C(=O)CCCOc1ccc(Cl)cc1Cl, O=C(Nc1ccccc1F)C(=O)Nc1cccc2ccccc12, COc1cc2ccccc2cc1C(=O)Nc1ccc(N2CCN(C)CC2)cc1, CCOc1cccc(C(=O)NC2=NCCS2)c1, CCCOC(=O)c1ccc(NC(=O)C2CCCO2)cc1 (stereo not drawn), CCOc1ccc(N/C=C/C(=O)c2ccc(OC)c(OC)c2)cc1, O=[N+]([O-])c1cc(C(F)(F)F)ccc1NCCc1ccccn1, COc1cccc(NC(=O)c2cnn(-c3ccccc3)c2C)c1, Cc1cccc(OCC(=O)Nc2cccc(O)c2)c1, Cc1ccc(OCC(=O)Nc2cccc(C)n2)c(C)c1, COc1cccc(NC(=O)c2cc3ccccc3cc2OC)c1
